PubChem BioAssay AID504444 (National Center for Advancing Translational Sciences (NCATS), 2011)
About 7,500 (2.1%) of roughly 360,000 compounds were called active. Roughly 20% stayed inconclusive and do not appear here. For the sample, actives were picked, then their nearest neighbours and some compounds at random. A number with no mark means an inactive call. Calls come from the whole dose curve; as a rule, active = well fitted inhibition curve with a large enough effect; inconclusive = small, poorly fitted or top-dose-only effect, or effect the other way; inactive = flat fitted curve, though single readings scatter.

assay: Nrf2 qHTS screen for inhibitors; settings: A549 ARE-Fluc reporter, luciferase luminescence, 18-24 h; series mostly up to 46 µM; activity change, negative = inhibition: at the top concentration; note: nearly all actives have a fitted effect of over 60% in size
Method in brief: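 A549 ARE_Fluc cells (5000/well, 5% FBS OPTI-MEM) pre-incubated 2 h, then treated with compounds 18-24 h at 37C/5% CO2 in concentration-response. CellTiter-Fluor viability read first; BugLite luciferase luminescence after 15 min at room temperature gives Nrf2 activity.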
% is set by controls: 0 for no effect and ±100 for the full control effect; potency is the fitted concentration of half-maximal effect.

| SMILES | activity change, negative = inhibition [%] | Potency |
| --- | --- | --- |
| O=C(c1ccco1)N(Cc1cccs1)c1ccc(O)cc1 | -5.51 |  |
| Cc1cc(OCC(=O)Nc2ncn[nH]2)c(C)c(C)c1Br | 5.95 |  |
| O=C(CNC(=O)c1ccccc1)OC(C(=O)Nc1cc([N+](=O)[O-])ccc1F)c1ccccc1 (configuration not stated) | 17.1 |  |
| COc1cc(/C=C(\C#N)c2nc3ccccc3[nH]2)ccc1O | 5.25 |  |
| COc1ccc(C(=O)NC(=S)NNC(=O)c2c(-c3ccccc3)noc2C)cc1 |  | 23.1 µM (active) |
| O=C(NCCNc1ccc([N+](=O)[O-])cc1Cl)c1ccccc1F |  | 16.4 µM (active) |
| O=C(CN1C(=O)COc2ccc(S(=O)(=O)N3CCCCCC3)cc21)N1CCN(c2cccc(C(F)(F)F)c2)CC1 | 0.38 |  |
| Cc1ccc(O)c(NC(=O)c2cc(-c3ccc(F)cc3)no2)c1 | 12.9 |  |
| O=S(=O)(c1ccc2c(c1)OCCO2)N1CCN(S(=O)(=O)c2cc(F)ccc2F)CC1 | 4.79 |  |
| CCN(CC)C(=O)c1sc(NC(=O)c2ccco2)c(C#N)c1C | 2.27 |  |
| Cc1cccc(NC(=O)Cn2cc(S(=O)(=O)Cc3ccccc3Cl)c3ccccc32)c1 | -4.12 |  |
| O=C(NCc1ccc(F)cc1)c1ccc(Cn2c(SCc3ccc(F)cc3)nc3cccnc32)cc1 | 10.8 |  |
| CN(C)c1nc(N)nc(CSc2nnnn2-c2cccc3ccccc23)n1 |  | 6.51 µM (active) |
| COC(=O)CSc1nc2ccccc2c(=O)n1Cc1ccccc1 | 4.16 |  |
| NC(=O)c1c(NC(=O)CSc2nc(N)cc(=O)[nH]2)sc2c1CCCC2 | 1.73 |  |
| Cc1ccc(S(=O)(=O)N2CCC(C(=O)Nc3cc(C)ccc3C)CC2)cc1 | -22.1 |  |
| COC(=O)[C@]1(Cc2ccccc2)N[C@H](CN(C)S(=O)(=O)c2ccc(OC(F)(F)F)cc2)[C@@H]2C(=O)N(C)C(=O)[C@@H]21 | -14.7 |  |
| CCOC(=O)C1=C(CN2CCc3ccccc32)NC(=O)NC1c1ccc(Cl)cc1 (configuration not stated) |  | 16.4 µM (active) |
| CC/C(=C(/c1ccccc1)c1ccc(OCC[N+](C)(C)C)cc1)c1ccccc1 | -7.21 |  |
| Cc1cn(COC/C=C/c2ccccc2)c(=O)[nH]c1=O | 0.354 |  |
| CCOc1ccc(NC(=O)CSc2nnc3c(n2)[nH]c2ccc(S(=O)(=O)N4CCOCC4)cc23)cc1 | -7.26 |  |
| CN(Cc1cncn1C)c1ncnc2ccc(-c3ccc4c(c3)OCO4)cc12 | 0 |  |
| COc1ccc(-c2noc(CCC(=O)N3CCN(c4cccc(C)c4)CC3)n2)cc1 | -21.2 |  |
| CCNC(=O)N1c2ccccc2Sc2ccccc21 | 2.6 |  |
| CCN(C(=O)c1ccc(Br)cc1)c1ccccc1 | -12.2 |  |
| O=C1CCCC2=C1[C@@]1(CCC(c3ccccc3)C1)N=C(Nc1nc3ccccc3o1)N2 (some centres not stated) | -25.3 |  |
| COc1ccc(CNC(=O)c2ccc(NC(=O)N3CC4CCCN4c4ccccc43)cc2)cc1 (configuration not stated) | -10.6 |  |
